Over roughly 33,000 sequences, “E-score (-0.5 to 0.5)” has its median near -0.054; the highest 2% begin near 0.39. The sample holds the highest values, similar sequences and a random draw of the others, so the mix is not that of the screen.

Chain of UniProt Q05854 (Q05854 whole entry, the tested form may be a part): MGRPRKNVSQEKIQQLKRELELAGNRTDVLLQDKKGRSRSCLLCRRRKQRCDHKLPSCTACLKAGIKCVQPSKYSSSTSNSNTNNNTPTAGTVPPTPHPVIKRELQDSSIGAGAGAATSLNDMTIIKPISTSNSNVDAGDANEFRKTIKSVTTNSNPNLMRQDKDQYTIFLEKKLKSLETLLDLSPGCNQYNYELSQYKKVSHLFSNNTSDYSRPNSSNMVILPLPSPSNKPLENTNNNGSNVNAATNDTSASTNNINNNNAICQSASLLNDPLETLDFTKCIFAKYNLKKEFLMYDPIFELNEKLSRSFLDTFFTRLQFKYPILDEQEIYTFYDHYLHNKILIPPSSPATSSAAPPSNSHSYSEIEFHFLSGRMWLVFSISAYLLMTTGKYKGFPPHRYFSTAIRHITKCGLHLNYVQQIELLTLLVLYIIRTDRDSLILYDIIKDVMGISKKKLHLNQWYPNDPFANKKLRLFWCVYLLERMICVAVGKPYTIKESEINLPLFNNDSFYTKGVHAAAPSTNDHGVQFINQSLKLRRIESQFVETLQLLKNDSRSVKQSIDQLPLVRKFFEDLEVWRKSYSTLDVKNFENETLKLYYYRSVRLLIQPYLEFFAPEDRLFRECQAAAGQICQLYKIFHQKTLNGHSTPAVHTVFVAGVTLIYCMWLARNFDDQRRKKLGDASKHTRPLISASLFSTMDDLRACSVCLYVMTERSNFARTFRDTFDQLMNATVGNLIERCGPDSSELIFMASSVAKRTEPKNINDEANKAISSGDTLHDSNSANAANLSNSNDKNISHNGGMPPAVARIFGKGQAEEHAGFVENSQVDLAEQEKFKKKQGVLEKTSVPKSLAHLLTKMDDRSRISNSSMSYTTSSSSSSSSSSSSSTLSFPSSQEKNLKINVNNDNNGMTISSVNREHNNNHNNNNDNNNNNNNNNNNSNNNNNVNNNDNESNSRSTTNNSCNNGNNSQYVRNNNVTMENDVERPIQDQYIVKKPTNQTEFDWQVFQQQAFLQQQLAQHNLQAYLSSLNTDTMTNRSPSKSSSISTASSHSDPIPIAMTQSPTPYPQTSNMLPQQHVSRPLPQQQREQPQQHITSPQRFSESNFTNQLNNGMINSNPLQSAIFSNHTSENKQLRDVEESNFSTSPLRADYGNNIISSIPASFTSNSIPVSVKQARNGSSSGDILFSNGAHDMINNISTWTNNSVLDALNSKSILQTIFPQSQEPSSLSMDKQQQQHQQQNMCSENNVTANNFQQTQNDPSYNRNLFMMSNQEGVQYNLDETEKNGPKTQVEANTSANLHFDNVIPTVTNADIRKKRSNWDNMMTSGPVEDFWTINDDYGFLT

This assay deals with Ylr278c (UniProt Q05854). The assay can be described thus: PBM E-score (8-mer binding enrichment) (E-score (-0.5 to 0.5)); higher = stronger / more preferred TF binding. As to conditions: protein concentration: 200 nM; construct: GST-DNA-binding domain. On the procedure:
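Universal 'all 10-mer' protein binding microarrays (Agilent AMADID 015681) probed with GST-tagged S. cerevisiae TFs (full-length or DBD) made by in vitro transcription/translation (PURExpress), about 100-200 nM. Bound TF was detected with fluorescent anti-GST. Each ungapped 8-mer (which stands for itself and its reverse complement) is scored by the PBM enrichment score (E-score), a modified Wilcoxon-Mann-Whitney statistic from -0.5 to +0.5, computed with the Universal PBM Analysis Suite. Scale: above 0.35 generally sequence-specific binding.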
Turning to AACACCGC, the “PBM E-score” value stood at 0.27.

Consider CATCCGGG, for which the “PBM E-score” value was found to be 0.3.

For the sequence AGTTCGGA, the “PBM E-score” value turned out to be 0.391.

Take GTCGGATA: the “PBM E-score” value came out at 0.312.

Regarding ACACTCCT, the “PBM E-score” value came out at -0.0208.

With CCCCGGCC, the “PBM E-score” value turned out to be 0.287.

As to ACCGGAGT, the “PBM E-score” value is 0.481.

For CGGAGTGA, the “PBM E-score” value amounted to 0.459.

Take GACCTGAC: the “PBM E-score” value was -0.198.

In the case of ATTCCGCA, the “PBM E-score” value came out at 0.356.

For the sequence GTTCCGAA, the “PBM E-score” value worked out at 0.373.

For CCGGTCCG, the “PBM E-score” value was found to be 0.45.

For the sequence CAACTGCA, the “PBM E-score” value is -0.174.

For AAGTTCAT, the “PBM E-score” value is 0.154.

Take GAGGGAAA: the “PBM E-score” value worked out at -0.26.

Regarding TCTCCAAA, the “PBM E-score” value was -0.126.

For ATCTTCGG, the “PBM E-score” value was 0.303.

GCCGATGA: the “PBM E-score” value is 0.298.

Take AAATCGGT: the “PBM E-score” value was 0.148.

For the sequence CCGCGGCG, the “PBM E-score” value is 0.364.

Turning to ACTTTTCC, the “PBM E-score” value is 0.278.

As for ACGGCCGA, the “PBM E-score” value is 0.246.

As to CGGAGTAA, the “PBM E-score” value came out at 0.468.

As for AAGCTCCG, the “PBM E-score” value was 0.477.

As for AGGCTGCA, the “PBM E-score” value was -0.242.

AATATCCG: the “PBM E-score” value was 0.423.

GCCCGACA: the “PBM E-score” value is 0.216.

As to GAAGCTAC, the “PBM E-score” value is -0.144.

As for ATCCGTGA, the “PBM E-score” value is 0.244.

CCGACGCC: the “PBM E-score” value was found to be 0.361.

For the sequence CATCGGCA, the “PBM E-score” value was determined as 0.284.

On to ATTTGAGC, for which the “PBM E-score” value was -0.102.

On to CGGAGCTA, for which the “PBM E-score” value came to 0.42.

AAAGCGAT: the “PBM E-score” value was found to be 0.0361.

Consider GCTGGGCA, for which the “PBM E-score” value was -0.184.

As to CGTTTAAC, the “PBM E-score” value turned out to be -0.174.

Take CCAGCCTC: the “PBM E-score” value was -0.302.

As to ACTCTCCG, the “PBM E-score” value turned out to be 0.405.

Regarding CTCCGCAC, the “PBM E-score” value came to 0.41.

Consider GATCCGAC, for which the “PBM E-score” value stood at 0.285.

Take CCCCGGCG: the “PBM E-score” value was found to be 0.348.

For GTCCGCCA, the “PBM E-score” value was found to be 0.293.

In the case of GCCTCCAA, the “PBM E-score” value stood at -0.134.

Turning to ACACCGCC, the “PBM E-score” value was 0.199.

On to AGGAATTA, for which the “PBM E-score” value is 0.0107.

With GACCCGGA, the “PBM E-score” value was determined as 0.391.

Consider CGACGCGC, for which the “PBM E-score” value is 0.21.

Take CCACGGAA: the “PBM E-score” value is 0.34.

Turning to GAGCGCTC, the “PBM E-score” value was 0.0431.

On to CTCTCGGA, for which the “PBM E-score” value is 0.405.

For CGATTTTC, the “PBM E-score” value was determined as 0.153.

For the sequence ACGCTCTG, the “PBM E-score” value is -0.251.

Consider ACTGATGC, for which the “PBM E-score” value is -0.0244.

Take CCAGACGA: the “PBM E-score” value was -0.149.

With GAAACTGC, the “PBM E-score” value is 0.176.

For the sequence ATCCGCGC, the “PBM E-score” value was determined as 0.251.

GGTCCAAC: the “PBM E-score” value is 0.00905.

Take CTAGCAGA: the “PBM E-score” value is -0.195.

With CTCAAAGA, the “PBM E-score” value is -0.2.

As for GTCAGATA, the “PBM E-score” value was -0.151.

CGGAATAG: the “PBM E-score” value turned out to be 0.391.

AGCCAGCC: the “PBM E-score” value was -0.18.

As for ACCCAGTC, the “PBM E-score” value worked out at -0.0927.

With AGCTCGGA, the “PBM E-score” value stood at 0.322.

Consider ACCGATCG, for which the “PBM E-score” value is 0.26.

Consider CGGATCCG, for which the “PBM E-score” value was found to be 0.438.

For the sequence ACGGAGAA, the “PBM E-score” value amounted to 0.434.

For the sequence AACGGAGG, the “PBM E-score” value is 0.3.

AACCCCGG: the “PBM E-score” value was determined as 0.458.

Take CTCCGCCA: the “PBM E-score” value was 0.391.

Turning to CTCCGGAG, the “PBM E-score” value was 0.481.

Take CAGGAACA: the “PBM E-score” value was determined as -0.157.

Turning to AGTCCAAA, the “PBM E-score” value is -0.107.

On to AAATCTGA, for which the “PBM E-score” value is -0.0879.

Regarding GGGGAGAC, the “PBM E-score” value was 0.0986.

As for CGACCCCG, the “PBM E-score” value stood at 0.247.

ACGGACAG: the “PBM E-score” value is 0.043.

For the sequence ATCCGGCA, the “PBM E-score” value is 0.369.

Regarding AGAAGACC, the “PBM E-score” value was 0.0375.

As to AAGTCCTA, the “PBM E-score” value is 0.0365.

In the case of GTCAAGAC, the “PBM E-score” value worked out at -0.133.

For GCTACAAA, the “PBM E-score” value was -0.0551.

On to GACTAAAC, for which the “PBM E-score” value was -0.0103.

In the case of ACTCGGAC, the “PBM E-score” value came to 0.383.

As to ATCATGAT, the “PBM E-score” value amounted to -0.14.

As for GGTAGAAA, the “PBM E-score” value is -0.0702.

Turning to ACGGCCCC, the “PBM E-score” value was -0.034.

For the sequence GGACACAC, the “PBM E-score” value is 0.149.

As for CTTCCGGA, the “PBM E-score” value amounted to 0.451.

Turning to CATCCGAA, the “PBM E-score” value turned out to be 0.303.

For the sequence GTATGCGA, the “PBM E-score” value was -0.0635.

As for AAATCCTA, the “PBM E-score” value is 0.0982.

As to AGGGGATC, the “PBM E-score” value was -0.0127.

On to GACAATTA, for which the “PBM E-score” value is 0.0117.

With ACCCTTAT, the “PBM E-score” value is -0.098.

In the case of CCCCGCAG, the “PBM E-score” value is 0.302.

ACCCCGAG: the “PBM E-score” value is 0.319.

As for AATTTCCT, the “PBM E-score” value was 0.0327.

With CCTCGGAC, the “PBM E-score” value was determined as 0.374.

For the sequence CGGGACTC, the “PBM E-score” value was 0.341.

Consider AAGGCCGT, for which the “PBM E-score” value came out at 0.142.

GGCCGGCA: the “PBM E-score” value was 0.394.

As for ACAAGACA, the “PBM E-score” value was -0.0802.

Regarding GGGATTTA, the “PBM E-score” value is 0.287.

In the case of GTCGGAGA, the “PBM E-score” value was 0.444.

With CGGCGGCA, the “PBM E-score” value was 0.281.

Regarding CGGACCGA, the “PBM E-score” value was 0.409.

Regarding CGTGGTAG, the “PBM E-score” value is -0.0716.

Take ACCTCAGA: the “PBM E-score” value is -0.0802.

For CTGTCCGC, the “PBM E-score” value is 0.14.

The values above are taken from the supplement of paper PMC3334620.
